Laboratory results from article PMC7862700, “An all-to-all approach to the identification of sequence-specific readers for epigenetic DNA modifications on cytosine”.

Key:
Assay in all cases: DAPPL (digital affinity profiling via proximity ligation, sequencing); 10 mM Tris-HCl pH 7.5, 50 mM NaCl, 1 mM DTT, 4% glycerol, room temperature, 30 min; GST-TFs on glutathione beads, 16-mer random dsDNA library, 0.1% formaldehyde crosslink after washing; high values mean tight binding
FLI1 = target: T1, FLI1 (Homo sapiens, UniProt Q01543 1-452); details: protein: recombinant; tags: N-terminal GST; dsDNA, one strand shown
T1 sequence: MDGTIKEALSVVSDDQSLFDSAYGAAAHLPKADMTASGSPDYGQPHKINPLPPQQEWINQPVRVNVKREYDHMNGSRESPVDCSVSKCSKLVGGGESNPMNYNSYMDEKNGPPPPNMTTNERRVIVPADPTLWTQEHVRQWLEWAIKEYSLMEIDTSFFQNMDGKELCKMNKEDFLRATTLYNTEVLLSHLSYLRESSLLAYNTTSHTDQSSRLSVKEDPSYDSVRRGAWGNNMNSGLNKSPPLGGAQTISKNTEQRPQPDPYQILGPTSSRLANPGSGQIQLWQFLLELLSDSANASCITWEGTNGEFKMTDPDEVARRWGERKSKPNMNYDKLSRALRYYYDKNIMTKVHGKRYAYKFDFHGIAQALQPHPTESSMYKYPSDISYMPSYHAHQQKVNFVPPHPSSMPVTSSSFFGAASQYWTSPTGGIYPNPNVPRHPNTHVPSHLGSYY
In short: (§1)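 Binding signal is given per hexamer as its read frequency for a factor divided by its frequency in the tag-only sample. GST-fused human transcription factors were expressed in yeast, captured on glutathione beads, barcoded with DNA and pooled with that sample, then incubated with 200 nmole of a 16-mer random double-stranded DNA library in Tris/NaCl/DTT/glycerol buffer for 30 min at room temperature. The pools were then washed, crosslinked, proximity-ligated, amplified by PCR and sequenced on an Illumina NextSeq500.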

ELK1 = target: T2, ELK1 (Homo sapiens, UniProt P19419 1-428); details: protein: recombinant; tags: N-terminal GST; dsDNA, one strand shown
T2 sequence: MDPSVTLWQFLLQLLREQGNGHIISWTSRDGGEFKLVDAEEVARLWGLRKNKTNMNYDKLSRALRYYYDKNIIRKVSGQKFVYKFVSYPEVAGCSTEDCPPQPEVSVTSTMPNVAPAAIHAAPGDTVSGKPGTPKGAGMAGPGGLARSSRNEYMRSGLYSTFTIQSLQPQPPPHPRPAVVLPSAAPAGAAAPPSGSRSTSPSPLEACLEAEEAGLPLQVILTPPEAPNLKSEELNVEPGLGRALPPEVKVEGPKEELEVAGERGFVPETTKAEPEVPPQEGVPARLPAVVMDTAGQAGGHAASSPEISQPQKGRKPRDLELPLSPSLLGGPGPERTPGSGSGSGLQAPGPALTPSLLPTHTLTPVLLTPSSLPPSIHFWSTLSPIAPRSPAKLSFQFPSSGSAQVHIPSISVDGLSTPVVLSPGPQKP
In short: as §1

GABPA = target: T3, GABPA (Homo sapiens, UniProt Q06546 1-454); details: protein: recombinant; tags: N-terminal GST; dsDNA, one strand shown
T3 sequence: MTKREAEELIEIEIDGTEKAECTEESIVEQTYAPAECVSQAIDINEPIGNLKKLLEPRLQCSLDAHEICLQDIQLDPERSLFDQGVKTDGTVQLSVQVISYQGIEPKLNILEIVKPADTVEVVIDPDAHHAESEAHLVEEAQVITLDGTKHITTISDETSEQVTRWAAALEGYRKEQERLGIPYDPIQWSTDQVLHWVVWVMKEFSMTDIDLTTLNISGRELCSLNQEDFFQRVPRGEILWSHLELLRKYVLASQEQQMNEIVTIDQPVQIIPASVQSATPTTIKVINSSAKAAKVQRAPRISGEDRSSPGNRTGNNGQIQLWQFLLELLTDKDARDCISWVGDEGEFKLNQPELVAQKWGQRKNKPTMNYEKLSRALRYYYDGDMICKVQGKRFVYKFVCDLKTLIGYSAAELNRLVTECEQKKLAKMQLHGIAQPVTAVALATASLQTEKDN
In short: as §1

ERG = target: T4, ERG (Homo sapiens, UniProt P11308 1-479); details: protein: recombinant; tags: N-terminal GST; dsDNA, one strand shown
T4 sequence: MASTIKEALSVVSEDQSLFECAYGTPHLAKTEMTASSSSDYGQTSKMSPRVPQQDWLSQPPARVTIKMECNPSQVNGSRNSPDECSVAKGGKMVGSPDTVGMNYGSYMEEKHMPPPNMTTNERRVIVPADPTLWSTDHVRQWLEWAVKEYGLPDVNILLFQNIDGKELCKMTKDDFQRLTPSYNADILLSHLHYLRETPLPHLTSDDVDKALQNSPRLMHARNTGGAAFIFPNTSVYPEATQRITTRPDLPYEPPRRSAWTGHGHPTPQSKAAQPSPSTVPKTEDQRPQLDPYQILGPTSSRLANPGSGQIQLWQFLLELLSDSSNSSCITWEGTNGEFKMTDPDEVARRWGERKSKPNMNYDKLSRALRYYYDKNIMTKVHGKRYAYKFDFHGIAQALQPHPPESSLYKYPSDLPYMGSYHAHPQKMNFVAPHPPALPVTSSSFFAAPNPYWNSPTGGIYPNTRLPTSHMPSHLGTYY
In short: as §1

ELF1 = ELF1 (Homo sapiens, UniProt P32519 1-619); details: protein: recombinant; tags: N-terminal GST; dsDNA, one strand shown
ELF1, sequence (P32519 whole entry): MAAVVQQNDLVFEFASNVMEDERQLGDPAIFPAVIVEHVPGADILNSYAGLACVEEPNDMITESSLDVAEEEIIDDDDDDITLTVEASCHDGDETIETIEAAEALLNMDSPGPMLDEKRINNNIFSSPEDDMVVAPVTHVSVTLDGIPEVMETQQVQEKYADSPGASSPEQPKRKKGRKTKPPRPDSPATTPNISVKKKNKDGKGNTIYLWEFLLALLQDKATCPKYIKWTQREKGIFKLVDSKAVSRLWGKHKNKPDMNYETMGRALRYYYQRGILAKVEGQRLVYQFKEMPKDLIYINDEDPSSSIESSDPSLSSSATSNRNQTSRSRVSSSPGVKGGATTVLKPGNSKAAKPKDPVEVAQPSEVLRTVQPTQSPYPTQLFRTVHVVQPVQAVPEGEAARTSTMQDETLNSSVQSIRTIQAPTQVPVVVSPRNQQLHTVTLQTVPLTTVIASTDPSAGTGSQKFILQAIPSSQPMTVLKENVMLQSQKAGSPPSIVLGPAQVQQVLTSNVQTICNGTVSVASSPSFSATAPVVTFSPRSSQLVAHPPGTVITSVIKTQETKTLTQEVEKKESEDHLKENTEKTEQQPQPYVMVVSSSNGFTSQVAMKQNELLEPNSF
In short: as §1

EHF = target: T5, EHF (Homo sapiens, UniProt Q9NZC4 1-300); details: protein: recombinant; tags: N-terminal GST; dsDNA, one strand shown
T5 sequence: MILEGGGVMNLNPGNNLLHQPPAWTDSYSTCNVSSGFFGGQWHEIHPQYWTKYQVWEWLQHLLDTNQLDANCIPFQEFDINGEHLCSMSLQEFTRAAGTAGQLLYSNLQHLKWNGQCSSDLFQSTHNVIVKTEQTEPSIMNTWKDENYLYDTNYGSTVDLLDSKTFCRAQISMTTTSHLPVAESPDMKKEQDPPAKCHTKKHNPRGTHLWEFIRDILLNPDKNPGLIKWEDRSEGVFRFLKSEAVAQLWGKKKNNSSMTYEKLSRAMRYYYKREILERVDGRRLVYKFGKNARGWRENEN
In short: as §1

SPI1 = SPI1 (Homo sapiens, UniProt P17947 1-270); details: protein: recombinant; tags: N-terminal GST; dsDNA, one strand shown
In short: as §1

SPIB = SPIB (Homo sapiens, UniProt Q01892 1-262); details: protein: recombinant; tags: N-terminal GST; dsDNA, one strand shown
SPIB, sequence (Q01892 whole entry): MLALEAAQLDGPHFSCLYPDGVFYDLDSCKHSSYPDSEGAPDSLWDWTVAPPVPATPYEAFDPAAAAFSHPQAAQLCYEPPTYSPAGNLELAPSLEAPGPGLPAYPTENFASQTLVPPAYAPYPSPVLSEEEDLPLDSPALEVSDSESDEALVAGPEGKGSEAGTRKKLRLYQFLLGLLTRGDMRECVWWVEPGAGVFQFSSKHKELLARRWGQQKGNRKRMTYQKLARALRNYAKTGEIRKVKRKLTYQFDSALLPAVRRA
In short: as §1

ELK3 = target: T6, ELK3 (Homo sapiens, UniProt P41970 1-407); details: protein: recombinant; tags: N-terminal GST; dsDNA, one strand shown
T6 sequence: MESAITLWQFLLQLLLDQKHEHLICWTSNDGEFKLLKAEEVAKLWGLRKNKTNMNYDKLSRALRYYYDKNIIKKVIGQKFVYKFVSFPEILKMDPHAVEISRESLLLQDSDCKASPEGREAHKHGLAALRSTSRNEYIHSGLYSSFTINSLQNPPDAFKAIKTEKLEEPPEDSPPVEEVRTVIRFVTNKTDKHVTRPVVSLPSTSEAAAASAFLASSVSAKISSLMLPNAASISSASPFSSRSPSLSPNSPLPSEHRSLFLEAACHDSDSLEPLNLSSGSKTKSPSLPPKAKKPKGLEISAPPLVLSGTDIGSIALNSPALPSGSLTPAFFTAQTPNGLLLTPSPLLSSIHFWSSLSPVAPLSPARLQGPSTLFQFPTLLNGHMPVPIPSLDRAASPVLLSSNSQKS
In short: as §1

FEV = target: T7, FEV (Homo sapiens, UniProt Q99581 1-238); details: protein: recombinant; tags: N-terminal GST; dsDNA, one strand shown
T7 sequence: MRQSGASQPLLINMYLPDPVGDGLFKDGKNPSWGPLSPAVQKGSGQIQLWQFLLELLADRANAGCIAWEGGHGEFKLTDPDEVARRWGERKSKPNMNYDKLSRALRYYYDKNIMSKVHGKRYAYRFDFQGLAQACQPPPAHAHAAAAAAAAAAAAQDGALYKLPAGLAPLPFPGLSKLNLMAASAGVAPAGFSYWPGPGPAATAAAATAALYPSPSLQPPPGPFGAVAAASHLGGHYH
In short: as §1

ETV5 = ETV5 (Homo sapiens, UniProt P41161 1-510); details: protein: recombinant; tags: N-terminal GST; dsDNA, one strand shown
ETV5, sequence (P41161 whole entry): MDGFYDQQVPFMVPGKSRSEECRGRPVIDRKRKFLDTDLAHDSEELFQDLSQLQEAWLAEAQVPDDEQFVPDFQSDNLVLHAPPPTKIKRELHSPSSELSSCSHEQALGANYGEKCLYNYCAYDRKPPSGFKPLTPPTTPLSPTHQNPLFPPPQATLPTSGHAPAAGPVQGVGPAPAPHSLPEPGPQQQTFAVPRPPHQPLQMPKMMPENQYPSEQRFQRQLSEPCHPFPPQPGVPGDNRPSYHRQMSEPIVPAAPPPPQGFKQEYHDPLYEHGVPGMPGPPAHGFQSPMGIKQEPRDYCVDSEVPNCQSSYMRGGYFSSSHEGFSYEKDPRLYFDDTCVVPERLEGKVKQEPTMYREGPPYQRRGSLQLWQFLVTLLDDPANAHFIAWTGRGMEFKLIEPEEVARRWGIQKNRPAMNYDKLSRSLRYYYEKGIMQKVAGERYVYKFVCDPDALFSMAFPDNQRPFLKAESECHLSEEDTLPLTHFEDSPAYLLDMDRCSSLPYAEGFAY
In short: as §1

HSF1 = HSF1 (Homo sapiens, UniProt Q00613 1-529); details: protein: recombinant; tags: N-terminal GST; chain copies: 3; dsDNA, one strand shown
HSF1, sequence (Q00613 whole entry): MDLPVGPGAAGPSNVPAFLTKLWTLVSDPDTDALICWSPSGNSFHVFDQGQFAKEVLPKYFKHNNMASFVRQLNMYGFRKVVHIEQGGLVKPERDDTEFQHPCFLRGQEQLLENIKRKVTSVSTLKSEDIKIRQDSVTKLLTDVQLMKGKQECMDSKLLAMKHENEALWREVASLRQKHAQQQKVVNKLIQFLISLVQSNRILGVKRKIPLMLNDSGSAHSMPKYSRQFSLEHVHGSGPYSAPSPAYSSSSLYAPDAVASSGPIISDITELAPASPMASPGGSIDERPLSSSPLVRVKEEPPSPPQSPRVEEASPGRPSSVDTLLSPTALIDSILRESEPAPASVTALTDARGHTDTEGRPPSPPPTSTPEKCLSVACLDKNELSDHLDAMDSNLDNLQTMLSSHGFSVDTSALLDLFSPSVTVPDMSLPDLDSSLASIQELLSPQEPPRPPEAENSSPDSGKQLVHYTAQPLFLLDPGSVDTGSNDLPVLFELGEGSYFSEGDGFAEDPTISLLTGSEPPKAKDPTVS
In short: as §1

SPIC = target: T8, SPIC (Homo sapiens, UniProt Q8N5J4 1-248); details: protein: recombinant; tags: N-terminal GST; dsDNA, one strand shown
T8 sequence: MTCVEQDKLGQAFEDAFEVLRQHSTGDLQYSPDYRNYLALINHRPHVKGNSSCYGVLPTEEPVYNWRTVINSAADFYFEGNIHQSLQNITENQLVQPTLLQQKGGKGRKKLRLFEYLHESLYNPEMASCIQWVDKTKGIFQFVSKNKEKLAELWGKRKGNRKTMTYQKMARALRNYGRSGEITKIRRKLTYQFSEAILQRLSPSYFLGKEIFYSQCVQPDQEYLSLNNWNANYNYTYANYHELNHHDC
In short: as §1

ELF4 = ELF4 (Homo sapiens, UniProt Q99607 1-663); details: protein: recombinant; tags: N-terminal GST; dsDNA, one strand shown
ELF4, sequence (Q99607 whole entry): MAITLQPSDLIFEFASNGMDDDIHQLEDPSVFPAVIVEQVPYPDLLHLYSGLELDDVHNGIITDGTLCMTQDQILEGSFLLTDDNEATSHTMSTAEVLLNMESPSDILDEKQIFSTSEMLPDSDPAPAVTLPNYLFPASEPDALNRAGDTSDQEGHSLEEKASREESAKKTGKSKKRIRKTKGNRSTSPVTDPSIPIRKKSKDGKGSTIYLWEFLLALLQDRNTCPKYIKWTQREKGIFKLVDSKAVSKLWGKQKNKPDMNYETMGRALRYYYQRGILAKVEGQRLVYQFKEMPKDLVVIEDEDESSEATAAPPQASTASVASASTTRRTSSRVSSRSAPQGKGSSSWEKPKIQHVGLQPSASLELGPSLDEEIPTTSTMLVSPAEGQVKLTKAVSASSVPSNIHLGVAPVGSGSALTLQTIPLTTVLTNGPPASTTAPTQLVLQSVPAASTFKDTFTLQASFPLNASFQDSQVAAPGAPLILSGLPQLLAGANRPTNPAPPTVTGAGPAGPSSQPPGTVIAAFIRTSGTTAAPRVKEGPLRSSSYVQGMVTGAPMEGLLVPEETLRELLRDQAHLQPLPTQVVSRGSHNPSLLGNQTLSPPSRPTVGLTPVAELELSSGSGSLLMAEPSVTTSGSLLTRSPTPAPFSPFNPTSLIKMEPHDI
In short: as §1

ELK4 = target: T9, ELK4 (Homo sapiens, UniProt P28324-2 1-405); details: protein: recombinant; tags: N-terminal GST; dsDNA, one strand shown
T9 sequence: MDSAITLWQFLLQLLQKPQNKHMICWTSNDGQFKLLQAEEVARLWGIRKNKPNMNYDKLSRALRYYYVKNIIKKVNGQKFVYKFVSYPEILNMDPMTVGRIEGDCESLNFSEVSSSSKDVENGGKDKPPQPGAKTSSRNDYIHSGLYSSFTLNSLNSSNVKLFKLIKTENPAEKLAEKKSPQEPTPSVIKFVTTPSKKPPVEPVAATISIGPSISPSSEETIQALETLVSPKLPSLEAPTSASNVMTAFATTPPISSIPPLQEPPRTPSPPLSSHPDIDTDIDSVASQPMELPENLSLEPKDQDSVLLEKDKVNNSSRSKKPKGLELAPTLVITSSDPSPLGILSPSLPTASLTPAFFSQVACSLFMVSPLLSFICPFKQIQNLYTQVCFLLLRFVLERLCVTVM
In short: as §1

ETV2 = target: T10, ETV2 (Homo sapiens, UniProt O00321 1-342); details: protein: recombinant; tags: N-terminal GST; dsDNA, one strand shown
T10 sequence: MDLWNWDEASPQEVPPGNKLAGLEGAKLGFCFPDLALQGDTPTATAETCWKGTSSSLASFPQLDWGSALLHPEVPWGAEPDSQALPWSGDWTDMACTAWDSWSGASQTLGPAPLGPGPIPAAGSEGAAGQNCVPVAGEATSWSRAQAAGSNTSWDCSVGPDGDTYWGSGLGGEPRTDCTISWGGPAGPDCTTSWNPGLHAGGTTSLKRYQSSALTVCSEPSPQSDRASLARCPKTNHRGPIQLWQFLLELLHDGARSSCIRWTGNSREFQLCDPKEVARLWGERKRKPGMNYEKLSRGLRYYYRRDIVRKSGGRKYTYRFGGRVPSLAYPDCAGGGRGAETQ
In short: as §1

ELF3 = target: T11, ELF3 (Homo sapiens, UniProt P78545 1-371); details: protein: recombinant; tags: N-terminal GST; dsDNA, one strand shown
T11 sequence: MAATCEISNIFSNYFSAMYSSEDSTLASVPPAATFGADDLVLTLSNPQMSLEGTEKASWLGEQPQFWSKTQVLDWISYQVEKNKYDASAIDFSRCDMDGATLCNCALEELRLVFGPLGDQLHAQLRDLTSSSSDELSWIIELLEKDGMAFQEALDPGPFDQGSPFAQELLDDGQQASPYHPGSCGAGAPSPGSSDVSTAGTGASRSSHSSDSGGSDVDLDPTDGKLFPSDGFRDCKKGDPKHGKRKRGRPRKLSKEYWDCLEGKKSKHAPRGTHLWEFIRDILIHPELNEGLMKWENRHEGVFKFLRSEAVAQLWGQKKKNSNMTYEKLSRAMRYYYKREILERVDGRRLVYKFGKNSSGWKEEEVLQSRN
In short: as §1

CRX = CRX (Homo sapiens, UniProt O43186 1-299); details: protein: recombinant; tags: N-terminal GST; dsDNA, one strand shown
CRX, sequence (O43186 whole entry): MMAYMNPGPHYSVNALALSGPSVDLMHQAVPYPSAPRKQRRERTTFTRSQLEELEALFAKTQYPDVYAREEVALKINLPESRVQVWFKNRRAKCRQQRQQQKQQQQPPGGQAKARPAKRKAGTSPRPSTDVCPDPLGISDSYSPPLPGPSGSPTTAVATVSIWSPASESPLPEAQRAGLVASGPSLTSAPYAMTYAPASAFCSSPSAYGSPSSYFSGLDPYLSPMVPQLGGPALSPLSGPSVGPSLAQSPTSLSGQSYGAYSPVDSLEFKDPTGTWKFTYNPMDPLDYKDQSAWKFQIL
In short: as §1

ETV1 = ETV1 (Homo sapiens, UniProt P50549 1-477); details: protein: recombinant; tags: N-terminal GST; dsDNA, one strand shown
ETV1, sequence (P50549 whole entry): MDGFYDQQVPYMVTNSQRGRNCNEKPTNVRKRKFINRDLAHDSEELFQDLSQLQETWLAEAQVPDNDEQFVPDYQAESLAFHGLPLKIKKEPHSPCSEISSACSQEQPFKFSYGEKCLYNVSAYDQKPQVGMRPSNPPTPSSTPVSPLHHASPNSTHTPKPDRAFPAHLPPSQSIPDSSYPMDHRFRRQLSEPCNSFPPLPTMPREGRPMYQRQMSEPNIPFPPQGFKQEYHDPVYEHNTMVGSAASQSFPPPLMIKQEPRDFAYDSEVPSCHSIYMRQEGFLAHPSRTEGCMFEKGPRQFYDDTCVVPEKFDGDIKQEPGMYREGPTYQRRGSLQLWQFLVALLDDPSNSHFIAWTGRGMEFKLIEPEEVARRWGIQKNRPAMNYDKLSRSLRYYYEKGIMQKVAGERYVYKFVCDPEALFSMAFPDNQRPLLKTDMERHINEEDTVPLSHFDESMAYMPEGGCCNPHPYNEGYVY
In short: as §1

Question: What does the source list for CTTTTC?
Answer: binding signal (FLI1): 1.44 fold enrichment (6-mer frequency, TF over GST control); binding signal (ELK1): 1.51 fold enrichment (6-mer frequency, TF over GST control); binding signal (GABPA): 1.34 fold enrichment (6-mer frequency, TF over GST control); binding signal (ERG): 1.43 fold enrichment (6-mer frequency, TF over GST control); binding signal (ELF1): 1.38 fold enrichment (6-mer frequency, TF over GST control); binding signal (EHF): 1.39 fold enrichment (6-mer frequency, TF over GST control); binding signal (SPI1): 1.65 fold enrichment (6-mer frequency, TF over GST control); binding signal (SPIB): 1.53 fold enrichment (6-mer frequency, TF over GST control); binding signal (ELK3): 1.23 fold enrichment (6-mer frequency, TF over GST control); binding signal (FEV): 1.39 fold enrichment (6-mer frequency, TF over GST control); binding signal (ETV5): 1.44 fold enrichment (6-mer frequency, TF over GST control); binding signal (HSF1): 1.5 fold enrichment (6-mer frequency, TF over GST control); binding signal (SPIC): 1.45 fold enrichment (6-mer frequency, TF over GST control); binding signal (ELF4): 1.43 fold enrichment (6-mer frequency, TF over GST control); binding signal (ELK4): 1.49 fold enrichment (6-mer frequency, TF over GST control); binding signal (ETV2): 1.48 fold enrichment (6-mer frequency, TF over GST control); binding signal (ELF3): 1.48 fold enrichment (6-mer frequency, TF over GST control); binding signal (CRX): 1.25 fold enrichment (6-mer frequency, TF over GST control); binding signal (ETV1): 1.4 fold enrichment (6-mer frequency, TF over GST control)
